Assay outcomes (PubChem BioAssay)
In the library only some 3.9% were active in any assay of this set; here they are far more common.
FBA Mtb inh: inhibits M. tuberculosis FBA enzyme. P9WQA3. purified M. tuberculosis FBA, fluorescence read-out. inhibition, % at 1 µM. actives 2.3% (n = 360,000); in the data active means inhibition above about 27%
Target sequence (P9WQA3 whole entry, looked up): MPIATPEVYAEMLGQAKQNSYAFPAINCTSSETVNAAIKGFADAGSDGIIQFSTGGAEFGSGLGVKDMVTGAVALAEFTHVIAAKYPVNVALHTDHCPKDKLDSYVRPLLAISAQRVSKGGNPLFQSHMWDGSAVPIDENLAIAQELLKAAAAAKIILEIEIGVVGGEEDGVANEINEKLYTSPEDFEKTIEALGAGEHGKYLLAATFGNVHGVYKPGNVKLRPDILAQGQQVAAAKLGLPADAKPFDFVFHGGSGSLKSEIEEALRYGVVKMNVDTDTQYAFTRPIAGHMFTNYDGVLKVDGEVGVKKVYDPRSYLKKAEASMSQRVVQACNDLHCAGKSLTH
PrPC surface inh: inhibitors of human cell surface prion protein PrPC; P04156; TR-FRET read-out; inhibition, % at 13.8 µM; actives 0.43% (n = 370,000); AID 720596; in the data active means inhibition above about 24%
BH1578 lux ind: quorum light induction in luxS cqsA deficient V. cholerae. V. cholerae BH1578 lux reporter, luminescence, 6 h. activation, % at 18.7 µM. actives 0.16% (n = 350,000). AID 588436; in the data active means activation mostly above about 9.7%, no sharp cut-off
GDH-TPI counter: GDH-TPI coupled enzyme inhibition counter-screen | GDH-TPI coupled enzyme counterscreen, NADH absorbance | inhibition, % at 4.8 µM | actives 1.2% (n = 360,000) | AID 588335; in the data active means inhibition above about 30%
SARS 3CLpro inh: SARS-CoV 3CLpro protease inhibition; P0C6X7; recombinant SARS-CoV 3CLpro, quenched FRET peptide cleavage; inhibition, % at 6 µM; actives 0.14% (n = 290,000); in the data active means inhibition above about 12%
Each line names hits and unclear results; the compound was inactive in the other large screens.

Cc1cccc(N=c2oc3cc(O)ccc3cc2C(N)=O)c1	FBA Mtb inh active
COc1ccc2cc3cc(C(=O)N4CCCCCC4)oc3nc2c1	FBA Mtb inh 86, GDH-TPI counter 39 (no result: PrPC surface inh)
Cn1c2ccsc2c2ncn(Cc3ccccc3F)c(=O)c21	FBA Mtb inh active (no result: SARS 3CLpro inh)
COc1cc(/C=N/NC(=O)c2nnn(-c3nonc3N)c2-c2cccs2)ccc1O	GDH-TPI counter 47
CCN(CC)c1ccc(/C=N/NC(=O)CCC(=O)NCc2ccccc2)c(O)c1	GDH-TPI counter 39.9
COc1ccc(C(=O)N/C(=C/c2cccs2)c2nc3ccccc3[nH]2)cc1OC	GDH-TPI counter 47.5
O=C(/C=C\Nc1ccc(S(=O)(=O)Nc2ncccn2)cc1)c1cccc2ccccc12	GDH-TPI counter 55.5
COc1ccc(C2Nc3ccccc3C(=O)N2Cc2ccccc2)cc1OC (stereo not drawn)	FBA Mtb inh 74 (no result: SARS 3CLpro inh)
CC(C)(C)OC(=O)C[C@H]1C/C=C\C[C@@H](CC(=O)N(CCO)Cc2ccccc2)C(=O)N2CCC[C@H]2COC1=O	none (no result: SARS 3CLpro inh)
Cc1ccsc1C(=O)OCC(=O)N1CC(C)CC(C)C1 (stereo not drawn)	none (no result: SARS 3CLpro inh)
CCc1nnc(SCC(=O)Nc2ccc(N3CCOCC3)cc2)n1C	none
COc1cc(C)ccc1OCc1cc(C(=O)N2CCC(c3ccc(F)cc3)C2)no1 (stereo not drawn)	none
CC(=O)NCCn1c(SCC(=O)c2ccccc2)nc2ccccc2c1=O	GDH-TPI counter 33
COCCNC(=O)c1c(N)n(-c2ccccc2)c2nc3ccccc3nc12	FBA Mtb inh 148
C[n+]1ccccc1/C=C/c1ccc([N+](=O)[O-])cc1	GDH-TPI counter 35
O=C(N[C@@H](Cc1cccnc1)C(=O)N1CCC[C@H]1C(=O)NC1CCCC1)c1ccccc1	none (no result: FBA Mtb inh, BH1578 lux ind, GDH-TPI counter, SARS 3CLpro inh)
O=C(/C=C/c1ccco1)Nc1cccnc1	none
O=C(NCCO)c1cccc(-c2cnc3cccnn23)c1	FBA Mtb inh 156 (no result: SARS 3CLpro inh)
NC(=O)CN1C(=O)C(O)(CC(=O)/C=C\C=C\c2ccccc2)c2ccccc21 (stereo not drawn)	GDH-TPI counter 34
Cc1ccc2c(c1)C1CN(C)CCC1N2S(=O)(=O)c1ccccc1F (stereo not drawn)	none (no result: SARS 3CLpro inh)
Cc1nn2c(=O)cc(CSCC(=O)Nc3ccccc3Cl)nc2s1	none
Cn1cnc(C(=O)NCc2ccccc2)c1C(=O)NCc1ccccc1	none (no result: SARS 3CLpro inh)
Cc1cc(=O)[nH]c(N/N=C/c2cc(C)n(-c3ccccc3)c2C)n1	GDH-TPI counter 43
Cc1csc(NC(=O)CSc2nc3[nH]c(=O)cc(O)c3s2)n1	GDH-TPI counter 32 (no result: SARS 3CLpro inh)
COc1ccc(C(=O)CC(=O)c2ccccc2O)cc1	FBA Mtb inh 171
CCc1nnc(NS(=O)(=O)c2ccc(NC(=O)/C=C/C(=O)O)cc2)s1	none
CCc1ccc(NS(=O)(=O)c2ccc3[nH]cc(C(=O)N4CCc5ccccc54)c(=O)c3c2)cc1	none
CCc1nc(-c2ccc(-c3ccc(OC)cc3)nc2OC)no1	FBA Mtb inh 152.3
N#C/C(=N\Nc1ccccc1)C(N)=S	GDH-TPI counter 31
CN(C)C(=O)c1cn(-c2ccccc2)nc1-c1cc2ccccc2o1	none
O=C(Nc1cccc2nsnc12)c1cc2c(cc1Cl)Sc1nccn1S2(=O)=O	none (no result: SARS 3CLpro inh)
Cc1cc(NS(=O)(=O)c2ccc(NC(=O)CSc3nnc(-c4ccncc4)n3-c3ccccc3)cc2)nc(C)n1	none (no result: FBA Mtb inh, BH1578 lux ind, GDH-TPI counter, SARS 3CLpro inh)
O=C(Cc1cccc2ccccc12)NCC1CCCO1 (stereo not drawn)	none
CCN(CC)C(=O)CC[C@@H]1CC[C@]2(CCCN(C(=O)c3ccno3)C2)O1	none (no result: FBA Mtb inh, BH1578 lux ind, GDH-TPI counter, SARS 3CLpro inh)
O=c1[nH]c(NCc2ccccc2)nc2c1CCCC2	none
CS(=O)(=O)Nc1ccccc1-c1ccc2nccn2c1	none (no result: SARS 3CLpro inh)
COCc1nc(-c2ccc(-c3ccc(OC)cc3)nc2OC)no1	FBA Mtb inh active
COc1cccc(NC(=O)c2ccc3c(c2)N(C)CCS3)c1	none
CCOC(=O)N1CCC(NC(=O)c2cc(-c3ccc(OC)cc3)nc3ccccc23)CC1	none
N#CC(C(=O)Nc1ccc(Cl)c(Cl)c1)=C1Nc2ccccc2N1	GDH-TPI counter 32.5
O=C(N/N=C/c1cc2c(cc1[N+](=O)[O-])OCO2)c1ccc2c(c1)OCO2	none
N#C/C(=C/c1ccccc1)C(=O)NCc1ccccc1	none
COc1ccc2cc3cc(C(=O)N4CCCCC4C)oc3nc2c1 (stereo not drawn)	FBA Mtb inh 40, GDH-TPI counter 49
Cn1cc(/C=N\NC(=O)c2cccs2)c2ccccc21	GDH-TPI counter 32
COc1ccc(Cl)cc1NC(=O)CCn1cnc2ccccc2c1=O	FBA Mtb inh 49
CC1(C(=O)O)CCN1C(=O)c1cccc(C(F)(F)F)c1 (stereo not drawn)	none (no result: SARS 3CLpro inh)
CN(C)C(=O)c1cccc(-c2ccc3nncn3c2)c1	none (no result: SARS 3CLpro inh)
Cc1cc(-c2cc(NC(=O)Cc3c[nH]c4ccccc34)ccc2N(C)c2cccnc2)ccc1F	none (no result: FBA Mtb inh, BH1578 lux ind, GDH-TPI counter, SARS 3CLpro inh)
COc1cc2[nH]c(=S)nc(NC3CCCCCC3)c2cc1OC	PrPC surface inh 24.7
O=C(Nc1cccc(S(=O)(=O)N2CCCCCC2)c1)C1CC(=O)N(c2ccc3c(c2)OCCO3)C1 (stereo not drawn)	none (no result: SARS 3CLpro inh)
COC(=O)C1CN(C2CC2)CCS(=O)(=O)N1Cc1cn(Cc2ccc(F)cc2)nn1 (stereo not drawn)	none (no result: FBA Mtb inh, BH1578 lux ind, GDH-TPI counter, SARS 3CLpro inh)
COc1ccc(C2CC(c3ccccc3F)=NN2c2ccc(S(N)(=O)=O)cc2)cc1 (stereo not drawn)	FBA Mtb inh 156 (no result: SARS 3CLpro inh)
COc1ccc(CSc2nc(C)[nH]c2[N+](=O)[O-])cc1[N+](=O)[O-]	GDH-TPI counter 42
CCS(=O)(=O)Nc1c(C(=O)OC)[nH]c2ccccc12	none
N#Cc1ccc(OCCCN2CCC(C(O)(c3ccccc3)c3ccccc3)CC2)cc1	none (no result: FBA Mtb inh, BH1578 lux ind, GDH-TPI counter, SARS 3CLpro inh)
Cc1cccc(NC(=O)CSc2nnc(CNC(=O)c3ccco3)n2C)c1C	none (no result: SARS 3CLpro inh)
CCc1c(C)c2ccc(O)c(CN(C)C)c2oc1=O	FBA Mtb inh active
Cc1ccc(C(=O)O/N=C\c2ccc(N3CCCCC3)c([N+](=O)[O-])c2)cc1	GDH-TPI counter 39.8
O=C(NCCC1CCCCN1S(=O)(=O)c1ccc(F)cc1)C(=O)NCC1CCCO1 (stereo not drawn)	none (no result: SARS 3CLpro inh)
Cc1ccc(S(=O)(=O)Nc2cc(-c3ccccc3)nn2C)cc1	none
CN1c2ccccc2C(O)=C(C(=S)Nc2ccc(F)c(Cl)c2)S1(=O)=O	GDH-TPI counter 30.8
Cc1ccc(/C=N/NC(=O)c2c[nH]c3ccccc23)s1	GDH-TPI counter 49 (no result: BH1578 lux ind)
COc1ccccc1/C=C/C=N/NC(=O)c1ccc(=O)n(C)c1	GDH-TPI counter 51
O=C(NCc1ccccc1)/C(=C\c1ccc(F)cc1)NC(=O)c1ccco1	none (no result: SARS 3CLpro inh)
COCCNC(=O)C(=O)N/N=C(\C)CC(=O)Nc1cccc(C(F)(F)F)c1	none
COCCCn1c(=N)c(C(=O)NCC2CCCO2)cc2c(=O)n3cccc(C)c3nc21 (stereo not drawn)	FBA Mtb inh active
COc1ccc(/C=N/NC(=O)c2nnn(-c3nonc3N)c2-c2cccs2)cc1OC	GDH-TPI counter 69
CCS(=O)(=O)Nc1ccc(C2=NN(C(=O)c3ccco3)C(c3ccco3)C2)cc1 (stereo not drawn)	none (no result: SARS 3CLpro inh)
CCOc1cc(C=NNC(=O)N(c2ccccc2)c2ccccc2)ccc1O	none (no result: PrPC surface inh, BH1578 lux ind, GDH-TPI counter, SARS 3CLpro inh)
O=C(N/N=C/c1ccc[nH]1)c1c[nH]c2ccccc12	GDH-TPI counter 32
COc1cccc(C(C)(O)c2nc(-c3cccc4cccnc34)cs2)c1 (stereo not drawn)	none (no result: SARS 3CLpro inh)
Nc1c(C(=O)NCCN2CCOCC2)c2nc3ccccc3nc2n1-c1ccccc1	FBA Mtb inh 149
CCNC(=O)C1(C)CCCN1C(=O)c1cnc2ccccc2n1 (stereo not drawn)	none (no result: SARS 3CLpro inh)
Cc1ccc2cc(C(c3nnnn3Cc3ccccc3)N3CCc4ccccc43)c(=O)[nH]c2c1C (stereo not drawn)	PrPC surface inh 26
Nc1ccccc1-c1ccc([N+](=O)[O-])cc1	none (no result: SARS 3CLpro inh)
